In PubChem BioAssay AID1159580 (chemical genetic matrix, 2015):
Values joined by “and” are separate entries in the source; they are usually repeats but may differ in a detail not shown here. Equal entries are not always repeated. Hit rate of the full screen: of about 5,500 compounds, about 2,000 (36%) were called active. About 18% were inconclusive and are not listed. Rule as the data show it: active = normalized growth mostly below about 0.91 (no sharp cut-off); inconclusive = no clear call, values can overlap the other calls; inactive = mostly above about 0.92. The list shows a part of the results.

Assay: chemical genetic growth profiling, strain panel (AID 1159580);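 also: tested at 20 µM; growth read once vehicle control cultures reached saturation at 30 °C; 1 = growth at the plate median or of vehicle wells; lower values mean less growth of the strain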
Conditions: S. cerevisiae deletion strains, growth OD

Measured: normalized growth

CCn1cc(C(=O)O)c(=O)c2cnc(N3CCCC3)nc21
active: locus YAL021C, strain ccr4, hits give low values 0.898
inactive: locus YAL026C, strain drs2, hits give low values 0.956 | locus YAL030W, strain snc1, hits give low values 0.997 | locus YBL061C, strain skt5, hits give low values 1.01 | locus YBR009C, strain hhf1, hits give low values 1.04 | locus YBR021W, strain FUR4, hits give low values 1.03 | locus YBR023C, strain chs3, hits give low values 1 | locus YBR171W, strain sec66, hits give low values 1 | locus YBR229C, strain ROT2, hits give low values 1.01 | locus YBR231C, strain swc5, hits give low values 1.03 | locus YBR279W, strain paf1, hits give low values 0.989 | locus YCL011C, strain gbp2, hits give low values 1 | locus YCL016C, strain dcc1, hits give low values 1 | locus YCL029C, strain bik1, hits give low values 0.997 | locus YCL061C, strain MRC1, hits give low values 1 | locus YCL069W, strain vba3, hits give low values 0.997 | locus YCR088W, strain abp1, hits give low values 1.01 | locus YDL005C, strain med2, hits give low values 1 | locus YDL035C, strain GPR1, hits give low values 1.02 | locus YDL040C, strain nat1, hits give low values 0.991 | locus YDL074C, strain BRE1, hits give low values 1.04 | locus YDL101C, strain DUN1, hits give low values 1.02 | locus YDL134C, strain PPH21, hits give low values 1.03 | locus YDL185W, strain tfp1, hits give low values 1.01 | locus YDL192W, strain arf1, hits give low values 0.993 | locus YDR001C, strain nth1, hits give low values 1.01 | locus YDR069C, strain doa4, hits give low values 1 | locus YDR101C, strain arx1, hits give low values 0.999 | locus YDR137W, strain rgp1, hits give low values 0.95 | locus YDR159W, strain sac3, hits give low values 1.01 | locus YDR162C, strain NBP2, hits give low values 1.01 | locus YDR195W, strain ref2 1.04 | locus YDR297W, strain sur2, hits give low values 1.01 | locus YDR318W, strain mcm21, hits give low values 1 | locus YDR334W, strain swr1, hits give low values 1.01 | locus YDR335W, strain msn5, hits give low values 1 | locus YDR388W, hits give low values 1.01 | locus YDR392W, strain spt3, hits give low values 1.03 | locus YDR502C, strain sam2, hits give low values 1.01 | locus YEL003W, strain gim4, hits give low values 1.01 | locus YEL037C, strain rad23, hits give low values 0.999 | locus YEL061C, strain CIN8 (second series), hits give low values 1 | locus YEL061C, strain CIN8, hits give low values 0.999 | locus YER015W, strain faa2, hits give low values 1 | locus YER016W, strain bim1, hits give low values 1.01 | locus YER110C, hits give low values 1 | locus YER111C, strain swi4, hits give low values 1.02 | locus YER155C, strain BEM2 (second series), hits give low values 0.998 | locus YER155C, strain BEM2, hits give low values 1.01 | locus YER167W, strain BCK2, hits give low values 1.01 | locus YFR010W, strain ubp6, hits give low values 0.997 | locus YGL078C, strain dbp3, hits give low values 1 | locus YGL086W, strain mad1, hits give low values 1 | locus YGL167C, strain pmr1, hits give low values 1.01 | locus YGL173C, strain kem1, hits give low values 1 | locus YGL227W, strain vid30, hits give low values 1.01 | locus YGL240W, strain doc1, hits give low values 1.05 | locus YGL248W, strain PDE1, hits give low values 1 | locus YGL253W, strain hxk2, hits give low values 1.04 | locus YGR078C, strain PAC10, hits give low values 1.01 | locus YGR135W, strain pre9, hits give low values 1.01 | locus YGR252W, strain gcn5, hits give low values 1.12 | locus YHR013C, strain ard1, hits give low values 0.998 | locus YHR027C, strain rpn1, hits give low values 1 | locus YHR030C, strain SLT2, hits give low values 1 and 0.991 | locus YHR079C, strain IRE1 (second series), hits give low values 1 | locus YHR079C, strain IRE1, hits give low values 0.998 | locus YHR094C, strain hxt1, hits give low values 0.999 | locus YHR129C, strain ARP1, hits give low values 1.02 | locus YHR142W, strain chs7, hits give low values 0.962 | locus YHR200W, strain rpn10, hits give low values 0.998 | locus YIL066C, strain RNR3, hits give low values 1.01 | locus YIL073C, strain SPO22, hits give low values 1.1 | locus YIL125W, strain kgd1, hits give low values 1.01 | locus YIR030C, strain dcg1, hits give low values 0.987 | locus YJL092W, strain hpr5, hits give low values 1.01 | locus YJL095W, strain BCK1 (second series), hits give low values 1 | locus YJL095W, strain BCK1, hits give low values 1 | locus YJL115W, strain asf1, hits give low values 0.94 | locus YJL129C, strain trk1, hits give low values 1.11 | locus YJL134W, strain LCB3, hits give low values 1 | locus YJL154C, strain vps35, hits give low values 0.991 | locus YJL164C, strain tpk1, hits give low values 0.99 | locus YJL166W, strain qcr8, hits give low values 0.996 | locus YJL168C, strain set2, hits give low values 1 | locus YJL187C, strain SWE1 (second series), hits give low values 0.997 | locus YJL187C, strain SWE1, hits give low values 1 | locus YJR043C, strain POL32, hits give low values 1.03 | locus YJR066W, strain TOR1, hits give low values 0.982 | locus YJR075W, strain HOC1, hits give low values 1.02
